Bioassay records (PubChem BioAssay)
HTT ATP protect = protects HTT-Q103 PC12 cells, measured by ATP; 230,000 compounds, 0.14% hits; Potency, µM (doses to about 56.4 µM), actives largely listed as activators; PC12 HTT-Q103 induced, cytoprotection, ATP luminescence, 40 h; AID 1471; note: nearly all actives have a fitted effect of over 45% in size
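Rat PC12, Q103 Htt exon1-GFP fusion, ecdysone promoter; tebufenozide inducer 100 nM final; compound titration; qHTS, 1500 cells/well; ATPlite luminescent read.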
Tau fluor cs = counter-screen for tau fibril formation inhibitors; 280,000 compounds, 0.93% hits; tau K18 P301L Alexa594 fluorescence, heparin fibrillization; Potency, µM (top dose mostly 57.7 µM); note: nearly all actives have a fitted effect of over 55% in size
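Human K18 P301L tau (15 uM unlabeled plus 0.24 uM Alexa 594-labeled, final) in 100 mM sodium acetate pH 7 was mixed with compound and 20 uM heparin and incubated 6 hr at 37 C.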
HttQ103 aggreg = mutant huntingtin aggregation inhibition; 220,000 compounds, 1.1% hits; AID 1688; Potency, µM (series often up to 46.1 µM), hits mostly inhibitors; PC12 HttQ103-GFP aggregates, Acumen cytometry, 40 h; note: nearly all actives have a fitted effect of over 60% in size
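Compounds (qHTS titration) were added to PC12 cells expressing an ecdysone-driven HTT exon 1 Q103–GFP fusion after induction with 100 nM tebufenozide. Aggregate formation was measured as GFP objects in cell lysates.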
Tau fibril FP = blocks human tau fibril formation measured by polarization | Potency, µM (top dose mostly 57.7 µM), actives largely listed as inhibitors | K18 P301L tau heparin fibrillization, Alexa594 FP, 6 h | 280,000 compounds, 0.39% hits | AID 1468 | P10636; note: nearly all actives have a fitted effect of over 55% in size
Target sequence (P10636 561-689 P618L limits assumed): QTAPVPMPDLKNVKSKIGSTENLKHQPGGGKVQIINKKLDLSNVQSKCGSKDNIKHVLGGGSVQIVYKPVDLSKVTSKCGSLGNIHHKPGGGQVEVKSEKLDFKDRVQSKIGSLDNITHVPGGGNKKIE
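Quantitative HTS format: compounds meet 15 uM recombinant K18 P301L tau and Alexa 594-tau tracer in 100 mM sodium acetate pH 7; 20 uM heparin triggers fibrillization at 37 C over 6 hr; FP gives the signal.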
Tau ThT inhib = tau fibrillization inhibition (ThT binding). recombinant tau K18 P301L (four-repeat tau fragment), heparin-induced fibrillization, ThT fluorescence. AID 1460. 270,000 compounds, 2.1% hits. Potency, µM (highest dose often 57.4 µM), actives largely listed as inhibitors. P10636; note: nearly all actives have a fitted effect of over 55% in size
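Heparin-induced fibrillization of the P301L-mutant K18 repeat-domain fragment of human tau was followed by ThT binding in quantitative high-throughput format.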
Numbers stand for hits; - = inactive; ? = inconclusive; . = no result given; ! = not confirmed by another sample; [ ] = remark or other dose. Most compounds without a hit are left out; they make up all but 3.7% or so of the library. Calls come from the whole dose curve; as a rule, active = well fitted curve in the direction sought with a large enough effect; inconclusive = small, poorly fitted or top-dose-only effect, or another doubt; inactive = no such curve, though single readings can be large; an effect the other way counts as inactive or inconclusive.

SMILES	HTT ATP protect	Tau fluor cs	HttQ103 aggreg	Tau fibril FP	Tau ThT inhib
COc1ccc(Nc2ncc(C(=O)N3CCN(c4cccc(Cl)c4)CC3)c3ccccc23)cc1	.	?	.	-	-
N#Cc1cc(N)ccc1Sc1ccccc1	-	?	-	?	-
CN(C)CCNC(=O)/C(=C/c1ccc(-c2ccc(Cl)cc2Cl)o1)NC(=O)c1ccccc1	.	-	35µM	-	?
C=C(C)CN(CC#N)CC(=C)C	-[10 µM]	.	.	.	.
O=C(CN1CCCc2ccccc21)N/N=C/c1c(O)ccc2ccccc12	-[10 µM]	14.1µM[quencher]	10µM	-	?
COc1ccc(Cl)cc1NC(=O)CSC1=Nc2ccccc2C2=NC(CC(=O)NCc3cccs3)C(=O)N12 (stereo unspecified)	.	-	.	?	?
Oc1[nH]c2ccccc2c1N=Nc1nc2ccccc2s1	-	?	-	-	2µM
CCNCc1ccccc1OCc1ccccc1	-	-	-	-	-
S=C(Nc1ccc2nccnc2c1)N1CCOCC1	-[10 µM]	-	-[9.22 µM]	?	25µM
COc1ccccc1-c1nnc(C2CCN(S(=O)(=O)c3ccc(CC(C)C)cc3)CC2)o1	.	-	.	-	-
O=C(CCCN1C(=O)/C(=C/c2cccs2)SC1=S)NNC(=O)c1ccc(F)cc1	-[10 µM]	-	?	-	?
COc1cccc(NC(=O)NCCCSC2CCCCC2)c1	-	?	?	-	-
Cc1ccc(Cl)cc1N1CCN(C(=O)C2CCN(S(=O)(=O)c3cccnc3)CC2)CC1	-	-	11µM	-	-
CC(CN(C)C)CN1c2ccccc2CCc2ccccc21 (stereo unspecified)	1µM!	-	-[9.22 µM]	-	-
CCc1ccc(CNC(=O)CSCc2cnn(-c3ccccc3)c2-n2cccc2)cc1	.	-	.	-	?
FC(F)Sc1ccc(N=C2NN=C(c3ccc4c(c3)OCCO4)CS2)cc1	-	?	?	-	?
Cc1ccc(C(=O)/C=C/c2ccc(-c3ccccc3[N+](=O)[O-])o2)cc1	-[10 µM]	?	-	-	8.9µM
CC1(C)CC(=O)C(/C=N/c2ccccn2)=C(O)C1	-	?	22.4µM	?	-
O=C1/C(=N\S(=O)(=O)c2cccs2)C([n+]2ccc(CCCc3ccccc3)cc2)=C([O-])c2ccccc21	-[10 µM]	?	-[9.22 µM]	-	2.82µM
OC[C@@H]1[C@@H](c2ccc(Cl)cc2)C(c2cccc(Cl)c2)=NN1c1ccccc1	.	11µM[quencher]	.	?	?
C[C@H]1C(O)[C@@]23CCC4C5(C=[N+](CCO)C[C@]4(C)CCC5)C2C[C@@H]1C3 (stereo partly specified)	-	-	.	-	-
CCOC(=O)c1nc(Nc2ccc(N3CCC(C)CC3)cc2)c2ccccc2n1	-[10 µM]	11µM[quencher]	-[9.22 µM]	-	?
CN1\C(=C/C=C/C=C/C=[N+](C)C)C(C)(C)c2ccccc21	-	1.6µM[fluorescent]	10µM	?	3.5µM
CSc1nnc(C)c(/C=C/Nc2ccc(F)cc2)n1	-	-	-	-	?
CN(C)c1ccc(-n2cccc2/C=C/[N+](=O)[O-])cc1	-	?	25µM	-	?
SMILES	HTT ATP protect	Tau fluor cs	HttQ103 aggreg	Tau fibril FP	Tau ThT inhib
CC1(OC(=O)c2cccs2)C(=O)C=C2C=C3CCCN3C=C2C1=O (stereo unspecified)	-[10 µM]	-[11.6 µM]	-[9.22 µM]	?	5µM
Fc1ccc(-c2cnn3c(-c4ccncc4)ccnc23)cc1	-	-	-	-	3.2µM
CCN(CCCNC(=O)c1cc2cc3cc(C)ccc3nc2s1)c1cccc(C)c1	.	7.94µM[quencher]	.	-	?
COc1ccc(NC(=O)CSc2nc(-c3ccc(OC)cc3)[nH]c2-c2ccc(F)cc2)cc1	.	?	.	-	-
COC(=O)CCCC1=CC2=CC(=O)C(C)(OC(=O)c3cccs3)C(=O)C2=CN1Cc1ccccc1 (stereo unspecified)	-[10 µM]	-[11.6 µM]	-[9.22 µM]	?	13µM!
COc1ccc(Nc2c3c(nc4ccc(NC(=O)/C=C/c5cccc(OC)c5OC)cc24)CCCC3)cc1OC	.	?	.	-	14µM
c1ccc2c(c1)CCN(c1nc3cc4c(cc3s1)OCO4)C2	-[0.074 µM]	-	-	-	?
O=S1(=O)C=C(Sc2nnc(-c3ccccc3)o2)c2ccccc21	-	-	4.47µM	?	?
CC(/C=C1\SC(=S)N(CCCC(=O)Nc2ccc(C(=O)O)c(O)c2)C1=O)=C\c1ccccc1	-[10 µM]	?	-	-	5.01µM
Nc1c(C(=O)c2ccccc2)sc2nsc(SCCN3CCCC3)c12	-[10 µM]	?	-[9.22 µM]	-	16µM
O=[N+]([O-])c1ccc(O)c(C=Nc2cccc3ncccc23)c1	-	-	-	-	?
CCN(CC)c1cc(C)c2cc(NC(=O)/C=C/c3ccc(C)cc3)ccc2n1	.	16µM[quencher]	.	-	?
FC(F)(F)c1nnc2c(Sc3ccccc3)nc3ccccc3n12	-[10 µM]	-	-	-	-
Cc1[nH]c2ccccc2c1SCC(=O)N1CCCCC1	.	?	-	-	?
Cc1cc(C)n(C(=O)/C(C#N)=N\Nc2ccccc2[N+](=O)[O-])n1	-	-	-	-	?
COc1cccc(/C=N/Nc2nc(Nc3ccccc3)nc(-n3nc(C)cc3C)n2)c1O	-[10 µM]	?	1.1µM	-	?
CCc1ccccc1NC(=O)c1noc2c1CC(C(C)(C)C)CC2 (stereo unspecified)	.	-	.	-	-
CCOc1ccc2nc(NC(=O)Nc3cccs3)sc2c1	-	14µM[quencher]	-	?	?
Cc1coc2c1C(=O)C(=O)c1c-2ccc2c(C)cccc12	-[10 µM]	-	-[9.22 µM]	?	2µM
Cc1nnc(N/N=C/c2ccc([N+](=O)[O-])cc2)n1N	-	-	?	-	?
Cc1cccc(C)c1OCc1nc2ccccc2c(=O)n1/N=C/c1c[nH]c2ccccc12	-[10 µM]	3.5µM[quencher]	-	?	-
Cc1ccc(NCc2cccn2-c2nnc(N3CCC(C(=O)NCCc4ccc(Cl)cc4)CC3)s2)cc1	.	?	.	-	?
CCCCN(C)C(=O)C1CCCN(c2ncnc3onc(-c4ccc(F)cc4)c23)C1 (stereo unspecified)	.	-	.	-	-
CSC(=NC#N)N1CCN(c2ccc([N+](=O)[O-])cc2)CC1	-	-	-[9.22 µM]	-	2µM
Cc1ccc2[nH]c(=O)c(CN(Cc3nnnn3Cc3ccccc3)C3CCCC3)cc2c1	-[10 µM]	-	0.89µM	-	?
O=C(/C=C/c1cccs1)NC(=S)NNC(=O)c1ccccc1O	-[10 µM]	?	-[9.22 µM]	-	14µM
CCc1ccc2c(c1)c1nc(C)sc1n2CC	-[0.074 µM]	-	?	?	25.1µM
S=C(NCc1ccc2[nH]c3c(c2c1)CCCC3)Nc1ccccc1	.	13µM[quencher]	?	-	?
CCOC(=O)c1ccc(NC(=O)Nc2ccc3c(c2)OCCO3)cc1	-[10 µM]	13µM[quencher]	-	?	?
CCOC(=O)c1nc(Nc2ccc(Nc3ccccc3)cc2)c2ccccc2n1	-	7.1µM[quencher]	-	-	5µM
